This passage reports binding signal results from paper PMC9911399, “Two distinct binding modes provide the RNA-binding protein RbFox with extraordinary sequence specificity”.

The labels stand for the following.
T1: RBFOX1 RRM RbFoxmut (Fox-RRM*) (Homo sapiens, UniProt Q9NWB1 109-208, R118D;E147R;N151S;E152T)
T1 sequence: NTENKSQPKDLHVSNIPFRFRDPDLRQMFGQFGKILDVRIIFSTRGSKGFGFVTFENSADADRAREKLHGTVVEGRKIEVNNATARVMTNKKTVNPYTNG

B1: GCCAUCG (DNA:RNA)
RNA: GGGAGACCGGAAUUCAGAUUGUCCGCCAUCGUUAAAUCCCGUCGUAGCCACCA
DNA 1: CAATCTGAATTCCGGTCTCCC
DNA 2: TGGTGGCTACGACGGGATT
B2: GUCAUAC (DNA:RNA)
RNA: B1 RNA with C26U, C30A, G31C
DNA 1: CAATCTGAATTCCGGTCTCCC
DNA 2: TGGTGGCTACGACGGGATT
B3: AUUUCGA (DNA:RNA)
RNA: GGGAGACCGGAAUUCAGAUUGUCCAUUUCGAUUAAAUCCCGUCGUAGCCACCA
DNA 1: CAATCTGAATTCCGGTCTCCC
DNA 2: TGGTGGCTACGACGGGATT
B4: AAACAAG (DNA:RNA)
RNA: B3 RNA with U26A, U27A, U28C, C29A, G30A, A31G
DNA 1: CAATCTGAATTCCGGTCTCCC
DNA 2: TGGTGGCTACGACGGGATT
B5: UAAUACC (DNA:RNA)
RNA: B3 RNA with A25U, U26A, U27A, C29A, G30C, A31C
DNA 1: CAATCTGAATTCCGGTCTCCC
DNA 2: TGGTGGCTACGACGGGATT
B6: AGCUAUA (DNA:RNA)
RNA: B3 RNA with U26G, U27C, C29A, G30U
DNA 1: CAATCTGAATTCCGGTCTCCC
DNA 2: TGGTGGCTACGACGGGATT
B7: AGUGGCA (DNA:RNA)
RNA: B3 RNA with U26G, U28G, C29G, G30C
DNA 1: CAATCTGAATTCCGGTCTCCC
DNA 2: TGGTGGCTACGACGGGATT
B8: CAAAUUG (DNA:RNA)
RNA: B1 RNA with G25C, C26A, C27A, C30U
DNA 1: CAATCTGAATTCCGGTCTCCC
DNA 2: TGGTGGCTACGACGGGATT
B9: GCGGGUG (DNA:RNA)
RNA: B1 RNA with C27G, A28G, U29G, C30U
DNA 1: CAATCTGAATTCCGGTCTCCC
DNA 2: TGGTGGCTACGACGGGATT
B10: GGGGGUG (DNA:RNA)
RNA: B1 RNA with C26G, C27G, A28G, U29G, C30U
DNA 1: CAATCTGAATTCCGGTCTCCC
DNA 2: TGGTGGCTACGACGGGATT
B11: GGGGGUC (DNA:RNA)
RNA: B1 RNA with C26G, C27G, A28G, U29G, C30U, G31C
DNA 1: CAATCTGAATTCCGGTCTCCC
DNA 2: TGGTGGCTACGACGGGATT
B12: GGGUGUC (DNA:RNA)
RNA: B3 RNA with A25G, U26G, U27G, C29G, G30U, A31C
DNA 1: CAATCTGAATTCCGGTCTCCC
DNA 2: TGGTGGCTACGACGGGATT
B13: CCGGGUG (DNA:RNA)
RNA: B1 RNA with G25C, C27G, A28G, U29G, C30U
DNA 1: CAATCTGAATTCCGGTCTCCC
DNA 2: TGGTGGCTACGACGGGATT
B14: GGGUGUG (DNA:RNA)
RNA: B1 RNA with C26G, C27G, A28U, U29G, C30U
DNA 1: CAATCTGAATTCCGGTCTCCC
DNA 2: TGGTGGCTACGACGGGATT
B15: GGUCUGG (DNA:RNA)
RNA: B1 RNA with C26G, C27U, A28C, C30G
DNA 1: CAATCTGAATTCCGGTCTCCC
DNA 2: TGGTGGCTACGACGGGATT
B16: ACUUCCA (DNA:RNA)
RNA: B3 RNA with U26C, G30C
DNA 1: CAATCTGAATTCCGGTCTCCC
DNA 2: TGGTGGCTACGACGGGATT
B17: CCAGGGC (DNA:RNA)
RNA: B3 RNA with A25C, U26C, U27A, U28G, C29G, A31C
DNA 1: CAATCTGAATTCCGGTCTCCC
DNA 2: TGGTGGCTACGACGGGATT
B18: AGUUAUG (DNA:RNA)
RNA: B3 RNA with U26G, C29A, G30U, A31G
DNA 1: CAATCTGAATTCCGGTCTCCC
DNA 2: TGGTGGCTACGACGGGATT
B19: ACCUUAA (DNA:RNA)
RNA: B3 RNA with U26C, U27C, C29U, G30A
DNA 1: CAATCTGAATTCCGGTCTCCC
DNA 2: TGGTGGCTACGACGGGATT
B20: CCCGCAU (DNA:RNA)
RNA: B1 RNA with G25C, A28G, U29C, C30A, G31U
DNA 1: CAATCTGAATTCCGGTCTCCC
DNA 2: TGGTGGCTACGACGGGATT

Where a chain is given by its changes, count along the chain named. The full ranking holds about 16,000 sequences; the median of “ka relative to ugcaugu” is about 0.096, and the highest 2% start at about 0.35. Shown is part of a subset that was picked to be rich in the highest values.

The target of the assay is T1, RBFOX1 RRM RbFoxmut (Fox-RRM*). The experiment in a line: EMSA; HiTS-Eq, 1 nM pool, 10 min; buffer printed only for the single-RNA assays: 10 mM Tris pH 7.5, 150 mM NaCl, 3.4 mM EDTA, 0.001% NP-40, 30 C. Particulars: tags: His6 N-terminal (pET28a); label: 5' 32P. The procedure, abridged:
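Relative association constants, normalised to the cognate motif, were derived by comparing read counts of each RNA species with those of the control reaction. The RNA sequenced was the free fraction, separated by 8% native PAGE after a 10 min equilibration in 50 µL of 1 nM 5′-radiolabelled RNA (7 randomized nucleotides) with increasing concentrations of purified wild-type or mutant RbFox RRM.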
B1: the binding signal is 0.0927 KA relative to UGCAUGU.

With B2, the binding signal was 0.1 KA relative to UGCAUGU.

For the molecule B3, the binding signal is 0.114 KA relative to UGCAUGU.

As to B4, the binding signal is 0.0927 KA relative to UGCAUGU.

As to B5, the binding signal is 0.0785 KA relative to UGCAUGU.

Regarding B6, the binding signal is 0.14 KA relative to UGCAUGU.

As for B7, the binding signal was 0.144 KA relative to UGCAUGU.

Turning to B8, the binding signal is 0.117 KA relative to UGCAUGU.

As to B9, the binding signal was 0.194 KA relative to UGCAUGU.

For B10, the binding signal was 0.289 KA relative to UGCAUGU.

As for B11, the binding signal is 0.201 KA relative to UGCAUGU.

As to B12, the binding signal was 0.368 KA relative to UGCAUGU.

As to B13, the binding signal is 0.163 KA relative to UGCAUGU.

As to B14, the binding signal was 0.441 KA relative to UGCAUGU.

Turning to B15, the binding signal is 0.153 KA relative to UGCAUGU.

Consider B16, for which the binding signal was 0.0542 KA relative to UGCAUGU.

With B17, the binding signal is 0.102 KA relative to UGCAUGU.

As for B18, the binding signal is 0.28 KA relative to UGCAUGU.

As for B19, the binding signal was 0.129 KA relative to UGCAUGU.

Take B20: the binding signal is 0.0703 KA relative to UGCAUGU.
